# Hit rate of the full screen: of about 52,000 compounds, about 1,700 (3.3%) were called active. Rule as the data show it: active = survival mostly below about 52% (no sharp cut-off); inactive = mostly above about 56%. Many of the other results were omitted from the sample, so actives are more common in it than they were.
# System: Wild type
# Assay: growth inhibition of S. aureus wild type versus tarO mutant, primary screen, teichoic acid synthesis inhibitors, RN4220, OD600 (AID 463173)
# Details: S. aureus RN4220 wild type/DeltatarO growth, OD600, 18 h, stronger effect = lower value, screened at 18.75 µg/mL (by protocol)
row,SMILES,survival
1,Cc1cc(C)cc(NC(=O)CSc2nc3c(cnn3-c3ccc(F)cc3)c(=O)[nH]2)c1,65% (inactive)
2,CCC(=O)N1CCc2cc(S(=O)(=O)NC(CC(C)C)C(=O)Nc3ccc(CC)cc3)ccc21 (centres undefined),84% (inactive)
3,Cc1cccc(CNC(=O)Cn2ccc3cc(S(=O)(=O)N4CCCCCC4)ccc32)c1,-6% (active)
4,COc1ccc2c(c1)c1c(c(=O)n(-c3cccc(C)c3)c(=O)n1CC(=O)N1CCCC1)n2C,82% (inactive)
5,COC(=O)c1sc2cccc(F)c2c1S(=O)(=O)Nc1ccc(N(C)C)cc1,53% (inactive)
6,CCc1nnc(NC(=O)c2nc(S(=O)(=O)Cc3ccc(C)cc3)ncc2Cl)s1,57% (inactive)
7,CCCCNC(=O)CSC1=Nc2ccccc2C2=NC(CCC(=O)NCc3ccccc3OC)C(=O)N12 (centres undefined),-2% (active)
8,CCCN1C(=O)C(NC(=O)c2ccccc2OC)(C(F)(F)F)C(C(=O)OC)=C1C (centres undefined),78% (inactive)
9,CCOC(=O)C1CCN(c2c(C(=O)c3ccc(C)cc3)cnc3ccc(F)cc23)CC1,3% (active)
10,Cc1cc(C)nc(NS(=O)(=O)c2ccc(NC(=O)c3nc(SC(C)C)ncc3Cl)cc2)n1,79% (inactive)
11,Cc1cccc(-n2c(SCC(=O)Nc3ccccc3C)nc3c(oc4ccccc43)c2=O)c1,86% (inactive)
12,OCCNc1nc2ccccc2n1CCOc1ccccc1,115% (inactive)
13,CCC(=O)N1c2ccc(S(=O)(=O)CCC(=O)Nc3ccc(Br)c(C)c3)cc2CC1C (centres undefined),87% (inactive)
14,COc1ccc(CNC(=O)c2cccn2-c2nnc(N3CCCCC3)s2)c(OC)c1,-2% (active)
15,Cc1cccc(N2CCCC2=Nc2ccc(Br)cc2C#N)c1,116% (inactive)
16,C=CCN1C=C/C(=C\C=C(C#N)C#N)c2ccccc21,102% (inactive)
17,COc1ccc2oc(=O)c(-c3csc(-c4ccc(Br)cc4)n3)cc2c1,80% (inactive)
18,CCc1ccccc1NC(=O)CSc1nnc(-c2ccccc2)c(-c2ccccc2)n1,69% (inactive)
19,NC(=O)c1ccccc1NC(=O)CSc1nc(N)cc(=O)[nH]1,111% (inactive)
20,CCCCS(=O)(=O)c1oc(-c2cccs2)nc1S(=O)(=O)c1ccc(F)cc1,82% (inactive)
21,COc1ccc(-c2cnc(NCc3ccc(C)cc3)n2C)cc1,108% (inactive)
22,CCC(=O)C1=C(c2ccc(OC)c(OC)c2)N(C(=O)CC)n2c(CC)nnc2S1,55% (inactive)
23,COc1cc(NC(=O)CN(c2cc(C)cc(C)c2)S(=O)(=O)c2c(C)[nH]c(=O)[nH]c2=O)cc(OC)c1,83% (inactive)

row,SMILES,survival
1,Cc1ccc(OCCn2c(CCNC(=O)C3CCCCC3)nc3ccccc32)cc1,65% (inactive)
2,CCOC(=O)Cc1c(C)nc2cc(C)nn2c1C,106% (inactive)
3,Cc1cc(C)n(CCc2nc3c4ccccc4nc(SCc4ccc(F)cc4)n3n2)n1,85% (inactive)
4,Cc1ccccc1OCC(=O)OC1CCCN(C)C1 (centres undefined),90% (inactive)
5,CSc1ncc(C(=O)NCc2cccc(C)c2)c(-c2ccccc2)n1,65% (inactive)
6,COc1ccc(C2C(=O)N(C3CCCCC3)CC(=O)N2CCc2ccc(C)cc2)cc1OC (centres undefined),82% (inactive)
7,O=C(CCCCCn1c(=O)c2sccc2n(Cc2ccc(Cl)cc2)c1=O)NCc1ccc2c(c1)OCO2,86% (inactive)
8,Cc1ccccc1CCNC(=O)C1CCN(c2nc3ccccc3nc2C(F)(F)F)CC1,68% (inactive)
9,O=C(Cc1ccccc1)Nc1c(C(=O)c2ccccc2)oc2ccccc12,7% (active)
10,N#C/C(=C/C=C/c1ccco1)c1nc2ccccc2[nH]1,113% (inactive)
11,CCOc1ccc(CNC23CN4CN(CN(C4)C2)C3)cc1,99% (inactive)
12,O=S(=O)(Nc1ccc2oc3c(c2c1)CCCC3)c1cc(Cl)ccc1Cl,46% (inactive)
13,Cc1cccc(-c2noc(CN(C(=O)c3ccccc3Cl)C(C)C)n2)c1,86% (inactive)
14,Cc1ccc(-n2nc(-c3ccccc3)c3cnc4cc5c(cc4c32)OCO5)cc1C,110% (inactive)
15,CSc1ccc(CCNC(=O)c2ccc3c(c2)c(C)c(C)n3Cc2ccc(F)cc2)cc1,70% (inactive)
16,Cc1ccc(CNC(=O)C(C(C)C)N2Cc3ccccc3C2=O)cc1 (centres undefined),80% (inactive)
17,Cc1cccc(-c2nnc(SCC(=O)N3CCCc4ccccc43)o2)c1,5% (active)
18,COc1cc(Cn2c(=O)oc3ccc(C)cc32)ccc1OCCC(C)C,-7% (active)
19,CCCNC(=O)C1CCC(Cn2c(=O)c3sccc3n(CC(=O)NCc3cccc(OC)c3OC)c2=O)CC1 (centres undefined),133% (inactive)
20,Cc1cccc(Oc2coc3cc(OCC(=O)NC4CCCCC4)ccc3c2=O)c1,80% (inactive)
21,CCOC(=O)CSc1nc(-c2ccc(C)cc2C)cc(-c2ccccc2)c1C#N,63% (inactive)
22,COc1cc(Cl)c(C)cc1NC(=O)c1cnc2c(-c3cccc(C)c3)c(C)nn2c1C,14% (active)
23,Cc1ccc(Cn2c(SCC(=O)NCc3ccccc3Cl)nc3ccsc3c2=O)cc1,-6% (active)

row,SMILES,survival
1,CCc1ccc(-c2cc(C)no2)cc1S(=O)(=O)Nc1ccc(Cl)cn1,-1% (active)
2,COc1ccc(CNC(=O)CCCn2nc(C)c3c(C)n(-c4ccc(C)cc4)nc3c2=O)cc1OC,71% (inactive)
3,Cc1cccc(S(=O)(=O)c2cn(Cc3ccccc3)c3cc(N4CCCCC4C)c(F)cc3c2=O)c1 (centres undefined),71% (inactive)
4,CCOc1ccccc1CNC(=O)CN1C(=O)c2cccnc2Oc2ccc(C)cc21,136% (inactive)
5,CC1=CC(C)(C)N(C(=O)Cc2ccccc2)c2ccccc21,126% (inactive)
6,Cc1csc2nc(COC(=O)c3ccccc3NC(=O)c3ccc(C(C)(C)C)cc3)cc(=O)n12,55% (inactive)
7,Cc1cccc(OCC(=O)Nc2cccc(C(=O)OCc3cc(=O)n4c(C)csc4n3)c2)c1,-6% (active)
8,Fc1ccc(-n2ncc3c(N4CCCCCC4)ncnc32)cc1,82% (inactive)
9,CNC(=O)C1CCC(Cn2c(=O)[nH]c3ccsc3c2=O)CC1 (centres undefined),80% (inactive)
10,COc1ccc(C(=O)Nc2ccc(C(=O)OCc3cc(=O)n4nc(C5CC5)sc4n3)cc2)cc1,-3% (active)
11,COc1cc(OC)c(NC2(c3ccccc3)C(=O)c3ccccc3C2=O)cc1Cl,65% (inactive)
12,Cc1cc(Cl)ccc1NS(=O)(=O)c1c(C(=O)N2CCCCCC2)c(C)n(C)c1C,77% (inactive)
13,CCOc1ccccc1NC(=O)C(CC)n1c(C(=O)OC)cc2occc21 (centres undefined),0% (active)
14,Cc1ccc(C(=O)NCC(c2ccco2)S(=O)(=O)c2ccccc2)cc1C (centres undefined),72% (inactive)
15,Cc1ccc2[nH]c3c(=O)n(CC(=O)NC(C)C)ncc3c2c1,1% (active)
16,NCC(O)CN1CCN(Cc2ccccc2)CC1 (centres undefined),105% (inactive)
17,Cc1ccc2sc(N3CCN(C(=O)CCS(=O)(=O)c4ccc(F)cc4)CC3)nc2c1C,82% (inactive)
18,O=S(=O)(c1ccccc1)c1nc(-c2ccc(F)cc2)oc1NCc1ccccc1,84% (inactive)
19,COc1ccc(CCNC(=O)C(=O)NCC(c2ccc3c(c2)OCO3)N2CCOCC2)cc1 (centres undefined),0% (active)
20,COc1ccc(C)cc1NC(=O)N(Cc1ccc(C)o1)C1CCN(C(C)=O)CC1,0% (active)
21,CCOC(=O)c1c(C)sc(-c2c(-c3ccc(OC)c(F)c3)[nH]c3[nH]c(=O)[nH]c(=O)c23)c1O,111% (inactive)
22,COc1cccc(-c2cnc(NCc3ccccc3Cl)n2C)c1,70% (inactive)
23,Cc1cccc(N2CCN(CCNC(=O)Nc3ccc(Cl)cc3)CC2)c1C,87% (inactive)

row,SMILES,survival
1,CCOC(=O)c1nnn(C(CC)C(=O)Nc2ccc(F)cc2)c1C(=O)OCC (centres undefined),99% (inactive)
2,Cc1ccc(Nc2c(-c3ccc(O)cc3)nc3cccc(C)n23)cc1,91% (inactive)
3,COc1cc2ccccc2cc1C(=O)Nc1ccc2oc(-c3cccc(Cl)c3Cl)nc2c1,71% (inactive)
4,CCCCNC(=O)c1cc(-c2ccc(OC)cc2)nc2n[nH]c(-c3cccc([N+](=O)[O-])c3)c12,80% (inactive)
5,Cc1ccc(Nc2c(-c3cccc(Cl)c3)nc3cccc(C)n23)cc1,22% (inactive)
6,CCOc1ccc(CCNC(=O)c2cc3c(s2)-c2ccccc2OC3)cc1OCC,90% (inactive)
7,CN(C(=O)C1CCN(c2ncnc3c2nc2n3CCCCC2)CC1)c1ccccc1F,60% (inactive)
8,CCN(Cc1ccccc1)C(=O)c1cc2c(s1)-c1c(C)cccc1OC2,71% (inactive)
9,CC(=O)c1ccc(S(=O)(=O)Nc2ccc(-c3cn4c(C)csc4n3)cc2)cc1,-6% (active)
10,CCn1c(=O)cc(OCC(=O)N(C)c2ccc(OC)cc2)c2ccccc21,78% (inactive)
11,Cc1ccc(S(=O)(=O)c2nc(-c3ccc(F)cc3)oc2N2CCN(c3ccccc3)CC2)cc1,115% (inactive)
12,CC(C)c1ccc(-c2nnn(CC(N)=O)n2)cc1,115% (inactive)
13,Cc1ccc(CNC(=O)c2c[nH]n3c(=O)c(Cc4ccc(F)cc4Cl)c(C)nc23)cc1,-15% (active)
14,CCOc1ccccc1CNS(=O)(=O)c1cnc(N)nc1,55% (inactive)
15,Cc1ccc(C(=O)COC(=O)c2cccc(NC(=O)c3ccc(Cl)cc3Cl)c2)cc1,81% (inactive)
16,Clc1ccc(Nc2c(-c3ccccc3Cl)nc3ccc(Cl)cn23)cc1,25% (inactive)
17,Cc1cccc(Cn2c(CNC(=O)c3ccccc3)nc3ccccc32)c1,84% (inactive)
18,CCOc1cccc(NC(=O)c2ccc(F)c(S(=O)(=O)N(CC)c3cccc(C)c3)c2)c1,82% (inactive)
19,Cc1cc(C)c(NC(=O)Cn2c(=O)n(CCCCC(=O)NCc3ccccc3Cl)c(=O)c3ccccc32)c(C)c1,106% (inactive)
20,COc1cc2nc(C3CCC3)n(NC(=O)c3ccccc3C)c(=O)c2cc1OC,115% (inactive)
